Bioassay records deposited in PubChem BioAssay by National Center for Advancing Translational Sciences (NCATS).
SW480 rereplic = DNA re-replication induction in SW480 cells | AID 624297 | SW480 DNA re-replication, Hoechst DNA content imaging, 48 h | Potency, µM (series often up to 46.1 µM), for inactives: at the top dose re-replication activation, usual class: activators | actives 1.8% (n = 340,000); further: potency means the concentration at half of the fitted maximal effect; % of control where 0% means no effect; nearly all actives have a fitted effect of over 55% in size
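Compounds, transferred as 23 nL by pin tool, were incubated with cells for 48 hr; DNA content per nucleus was then quantified by Hoechst staining and fluorescence plate imaging.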
KB-V1 cytotox = KB-V1 MDR subline cytotoxicity. KB-V1 MDR cells viability, CellTiter-Glo, 72 h. Potency, µM (series often up to 46.1 µM), actives largely listed as cytotoxic. actives 3.4% (n = 400,000); further: potency means the concentration at half of the fitted maximal effect; on the % scale 0 is the no-effect control and ±100 the full control effect; nearly all actives have a fitted effect of over 60% in size
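KB-V1 MDR subline cells in DMEM (phenol-red free, 10% FBS) exposed to compounds in qHTS concentration series for 72 h at 37 degrees C. Viability read by CellTiter-Glo luminescence; concentration-effect curves fitted after normalization and correction.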
Giardia kill = kills Giardia lamblia; Giardia lamblia trophozoite viability; activity change, % at 7.66 µM, hits read low; actives 0.15% (n = 340,000); in the data active means activity change below about -80%; inconclusive means between about -30% and that limit;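 further: parasites exposed to compound for two days anaerobically before the ATP read; on the % scale 0 is the no-effect control and ±100 the full control effect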
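Media and compound were dispensed first, then trophozoites at 100 cells/well; plates sat 48 hrs at 37 deg C without oxygen before ATP luminescence reagent was added and read after 15-30 min at room temperature.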
KB-3-1 cytotox = KB-3-1 parental cell cytotoxicity; KB-3-1 viability, CellTiter-Glo ATP luminescence, 72 h; Potency, µM (top dose mostly 46.1 µM), most hits filed as cytotoxic; actives 1.4% (n = 400,000); AID 1347075; further: potency means the concentration at half of the fitted maximal effect; on the % scale 0 is the no-effect control and ±100 the full control effect; nearly all actives have a fitted effect of over 60% in size
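Parental KB-3-1 viability, qHTS format: 72 h compound exposure, 37 °C; CellTiter-Glo; media-only wells and DMSO plates as controls; concentration-effect fits on corrected data.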
MCF10A rereplic = inducers of DNA re-replication in MCF 10A breast cells; MCF 10A DNA re-replication, Hoechst nuclear intensity, 48 h; Potency, µM (highest dose often 46.1 µM), without a hit: at the highest dose activity, positive = re-replication, actives largely listed as activators; actives 2.9% (n = 350,000); further: potency means the concentration at half of the fitted maximal effect; % of control where 0% means no effect; nearly all actives have a fitted effect of over 50% in size
S-ASM inh = human S-ASM enzyme inhibition; placental ASM, HMU-PC fluorogenic substrate, 60 min; Potency, µM (titrated, usually from 57.5 µM), without a hit: top-dose activity change, negative = inhibition, hits mostly inhibitors; actives 0.006% (n = 340,000); further: potency means the concentration at half of the fitted maximal effect
Target sequence (P17405 47-631 limits assumed): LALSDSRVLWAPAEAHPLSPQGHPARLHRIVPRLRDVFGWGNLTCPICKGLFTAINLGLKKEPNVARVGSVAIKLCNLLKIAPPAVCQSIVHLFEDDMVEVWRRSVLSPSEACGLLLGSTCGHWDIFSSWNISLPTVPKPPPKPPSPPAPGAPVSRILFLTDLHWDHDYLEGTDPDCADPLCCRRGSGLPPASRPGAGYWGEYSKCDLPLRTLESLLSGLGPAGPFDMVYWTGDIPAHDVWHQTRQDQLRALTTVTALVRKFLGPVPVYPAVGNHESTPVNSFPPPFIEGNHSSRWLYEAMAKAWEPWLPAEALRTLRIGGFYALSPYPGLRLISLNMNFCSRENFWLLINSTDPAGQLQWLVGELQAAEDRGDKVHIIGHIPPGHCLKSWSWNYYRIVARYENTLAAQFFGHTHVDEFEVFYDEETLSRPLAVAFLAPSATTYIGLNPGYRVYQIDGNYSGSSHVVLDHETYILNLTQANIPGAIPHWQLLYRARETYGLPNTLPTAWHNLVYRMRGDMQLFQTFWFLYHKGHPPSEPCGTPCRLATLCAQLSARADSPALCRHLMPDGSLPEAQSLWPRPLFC
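Human placenta-derived ASM preincubated with compound 10 min at room temperature, then reacted with 9 uM (final) fluorogenic HMU-PC substrate for 60 min at 37 C. Stop solution raises pH to 10; fluorescence read at Ex 386/Em 447 nm.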
Active calls of the source: *; i = inactive; ? = inconclusive; / = no result shown; [ ] = another dose, or the depositor's remark. Only some compounds are listed: those with a hit (about 6.9% of all), similar ones and a draw of the others. Unless noted, the call rests on the fitted dose curve; in most records, active means well fitted curve in the direction sought with a large enough effect; inconclusive means small, poorly fitted or top-dose-only effect, or another doubt; inactive means no such curve, though single readings can be large; an effect the other way counts as inactive or inconclusive.

SMILES	SW480 rereplic	KB-V1 cytotox	Giardia kill	KB-3-1 cytotox	MCF10A rereplic	S-ASM inh
O=C(CSc1nc2[nH]ncc2c(=O)n1-c1ccc(Cl)c(Cl)c1)NCc1ccccc1Cl	3%	i	-24	i	?	-8%
Cc1ccc2scc(N3CCCCC3C)c(=O)c2c1 (configuration not stated)	/	i	/	i	/	/
O=C(CN1CCC(C(=O)c2ccc(F)cc2)CC1)Nc1ccc(F)cc1	-1%	?	13	i	13%	8%
Cc1ccc2nc(-c3ccccc3)cc(C(=O)N(C)CC(=O)Nc3ccccc3Br)c2c1	-464%	21µM*	-10	?	?	-7%
Cc1ccc2nc(N3CCN(Cc4nnnn4C4CCCC4)CC3)c(C#N)cc2c1	-6%	21µM*	-17	i	?	27%
CCOc1ccc(NC(=O)CN2C(=O)c3ccccc3Sc3ccc(C(=O)OC)cc32)cc1	/	i	/	i	/	/
COc1ccc([N+](=O)[O-])cc1N(CC(O)CN(CC(C)C)CC(C)C)S(=O)(=O)c1ccccc1 (configuration not stated)	10%	?	-2	i	11%	0%
CCOc1ccc2nc(/N=C/c3c(C)[nH]n(-c4ccc(C)cc4)c3=O)sc2c1	-74%	10µM*	-3	12µM*	-13%	3%
CCCc1[nH]n(-c2ccc(F)cc2)c(=O)c1C=NCC1CCCO1 (configuration not stated)	-6%	i	-29	i	3%	2%
C[n+]1cn(/N=C/c2ccccc2)c2ccccc21	2%	i	38	i	8%	2%
COc1cc(C2c3cc4c(cc3OC(N3CCCCC3)C2C)OCO4)cc(OC)c1O (configuration not stated)	?	?	-4	?	?	-1%
CC(=O)Cc1nsc(NC(=O)c2ccc(-c3ccccc3Cl)o2)n1	?	?	-7	?	12µM*	-6%
CC(=O)OC1c2c(ccc3ccc(=O)oc23)OC(C)(C)C1OC(=O)CC(C)C (configuration not stated)	-7%	12µM*	-2	i	4%	-3%
Cc1ccc2c(c1)N(C(=O)N1CCC(C(=O)NC3CCCCCC3)CC1)CCO2	/	i	/	i	/	/
CCC(C)Sc1ccc(-c2nc3ccccn3c2NCc2ccccc2)cc1OC (configuration not stated)	-4%	?	-5	?	21µM*	i
Cc1noc(C)c1C(=O)N1CCC(Cc2ccccc2)CC1	-2%	15µM*	2	i	6%	-1%
Cc1cccc(NC(=O)c2cc(=O)c3ccccc3o2)n1	2.9µM*	i	4	i	91%[0.0737 µM]	-3%
O=C(Cc1n[nH]c(=O)c2ccccc12)N/N=C/c1cc2c(cc1Cl)OCO2	?	i	-8	i	18µM*	0%
CCCNc1c(NS(=O)(=O)c2c(F)c(F)c(F)c(F)c2F)c(=O)oc2ccccc12	23%	i	-13	?	?	-1%
CCOc1cc(/C=C(/C#N)C(=O)Nc2ccc(O)cc2)cc(Br)c1O	2.1µM*	?	7	1µM*	0.18µM*	-23%
Cc1ccc(NC(=O)c2cnn(-c3ccc(C)c(C)c3)c2C2CCN(C(=O)OC(C)(C)C)CC2)c(C)c1	/	?	/	i	/	/
COc1ccc(NC(=O)C2CCCN(C(=O)NC3CCCCC3)C2)cc1OC (configuration not stated)	1%	15µM*	7	i	2%	3%
Cc1ccc(CNC(=O)c2ccc3c(c2)NC(=O)C(CS(=O)(=O)Cc2cccc(C)c2)N3)cc1 (configuration not stated)	/	i	/	i	/	/
CCc1ccc(NCc2cc3ccc(OC)cc3n(CC(=O)Nc3ccc(C)c(Cl)c3)c2=O)cc1	/	i	/	?	/	/
CC1(C)CC(=O)C(N=Nc2cc(C(F)(F)F)ccc2Cl)=C(O)C1	-18%	i	11	i	0.52µM*	-3%
SMILES	SW480 rereplic	KB-V1 cytotox	Giardia kill	KB-3-1 cytotox	MCF10A rereplic	S-ASM inh
O=c1[nH]c(NNC(=S)NCc2ccccc2)nc2c1C1(CCCCC1)Cc1ccccc1-2	-39%	i	0	i	12µM*	0%
C/C(=N\NC(=O)c1cccnc1)c1c(O)cc(C)oc1=O	-6%	i	8	i	-4%	2%
Cc1ccc(NC(=O)Cn2c(=O)n(Cc3ccc4c(c3)OCO4)c(=O)c3ccc(C(=O)NC4CCCCC4)cc32)c(C)c1	/	i	/	i	/	/
O=C(C(=O)N1CCCN(Cc2ccc(F)cc2)CC1)c1ccccc1	/	?	/	i	/	/
COc1ccccc1/C=C/C=N/Nc1cccc(C(=O)O)c1	7%	i	6	i	21µM*	85%
CN(C(=O)COC(=O)c1c2c(nc3ccccc13)/C(=C/c1cccc([N+](=O)[O-])c1)CCC2)C1CCS(=O)(=O)C1 (configuration not stated)	-2%	?	-9	5.8µM*	?	-8%
Cc1cnc(NC(=O)c2c(Cl)cnn2C)s1	-13%	i	-11	i	-3%	0%
CC(=O)c1cccc(-c2ccnc3c2CC(C(=O)Nc2ccc4c(c2)OCO4)O3)c1 (configuration not stated)	/	?	/	6.5µM*	/	/
CCOc1ccccc1CNC(=O)CN1C(=O)c2cccnc2Oc2ccc(Cl)cc21	/	i	/	i	/	/
S=C(NCc1ccc(Cl)cc1)Nc1ccccc1Cl	-5%	i	7	i	-6%	2%
CCCCNc1c(-c2cccc(-c3ccc(OC)cc3)c2)nc2cc(C)ccn12	?	?	-12	?	23µM*	212%
Cc1ccc(C)c(NCC(=O)c2ccc(Cl)cc2)c1	?	i	20	i	23µM*	-9%
NC(=S)Cc1ccc(Cl)cc1Cl	-10%	i	-5	i	-1%	4%
Cc1ccc(S/C(=N/S(=O)(=O)c2ccc(Cl)cc2)c2ccccc2)cc1	/	i	-1	?	/	/
CC1CN(Cc2nc3c(c(=O)n(C)c(=O)n3C)n2CCc2ccccc2)CC(C)O1 (configuration not stated)	-1%	i	-5	i	-3%	2%
Cc1cc(C)c(NC(=O)CSc2nnc(Cc3cccn3C)n2-c2ccc(F)cc2)c(C)c1	0%	23µM*	2	i	19%	0%
COc1cccc(/C=N/Nc2ccc(C(=O)O)cc2)c1O	-8%	?	6	16µM*	-1%	131%
Cc1ccc(-c2nnc(Nc3ccc(F)cc3)c3ccccc23)cc1S(=O)(=O)N1CCN(C)CC1	/	i	/	i	/	/
O=C(N/N=C/c1cc(Br)cc(Br)c1O)c1ccncc1	1µM*	i	8	i	?	-10%
